Screening results from PubChem BioAssay.
AHR act = AHR activators, primary screen, cell-based, luminescence, luciferase reporter, human; Aryl hydrocarbon receptor (Homo sapiens), P35869; AHR-responsive luciferase reporter cells; activation, % at 5 µM; actives 2.5% (n = 320,000); AID 2796, 2010; in the data active means activation above about 47%;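 further: 0% = vehicle wells and 100% = reference agonist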
Target sequence (P35869 whole entry, looked up): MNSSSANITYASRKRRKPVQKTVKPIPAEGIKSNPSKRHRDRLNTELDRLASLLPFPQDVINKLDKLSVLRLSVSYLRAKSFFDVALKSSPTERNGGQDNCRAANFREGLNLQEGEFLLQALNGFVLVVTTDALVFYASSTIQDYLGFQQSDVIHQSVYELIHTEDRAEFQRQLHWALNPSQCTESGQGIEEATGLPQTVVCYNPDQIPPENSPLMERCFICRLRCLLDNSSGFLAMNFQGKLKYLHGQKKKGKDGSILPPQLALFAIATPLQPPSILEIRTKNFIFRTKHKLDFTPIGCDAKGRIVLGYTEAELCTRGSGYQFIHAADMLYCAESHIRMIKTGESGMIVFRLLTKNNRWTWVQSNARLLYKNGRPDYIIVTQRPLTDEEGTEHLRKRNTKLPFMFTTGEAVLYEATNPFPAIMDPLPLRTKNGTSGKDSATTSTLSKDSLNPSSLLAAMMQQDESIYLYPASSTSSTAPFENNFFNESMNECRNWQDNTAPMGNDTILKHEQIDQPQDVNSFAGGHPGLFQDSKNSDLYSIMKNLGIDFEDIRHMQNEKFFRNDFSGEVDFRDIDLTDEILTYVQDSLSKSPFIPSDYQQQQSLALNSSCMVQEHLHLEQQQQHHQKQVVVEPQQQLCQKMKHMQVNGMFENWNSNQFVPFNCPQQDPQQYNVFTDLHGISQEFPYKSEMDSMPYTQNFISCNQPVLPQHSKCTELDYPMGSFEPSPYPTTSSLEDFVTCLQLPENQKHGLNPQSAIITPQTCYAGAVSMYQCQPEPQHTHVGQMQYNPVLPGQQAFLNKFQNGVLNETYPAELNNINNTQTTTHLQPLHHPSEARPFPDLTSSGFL
VLA-4 inh = inhibition in human VLA-4 binding assay, primary screen, VLA-4 allosteric modulator project, MLPCN library, flow cytometry, VLA-4 expressing cells; Integrin alpha-4 (Homo sapiens), P13612; ligand binding flow cytometry; inhibition, % (about 7 µM as worked out from the volumes in the protocol); actives 0.2% (n = 330,000); in the data active means inhibition above about 50%
SUMO Mot1 rescue = yeast Mot1-301 growth rescue at high temperature, primary screen, SUMOylation pathway inhibitor project, S. cerevisiae, ATP luminescence, 38.5C | S. cerevisiae Mot1-301 growth rescue; percent above DMSO median, 100 means doubled | growth rescue, % at 18.8 µM | actives 1% (n = 320,000) | AID 2716, 2010;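 active means every valid replicate shows activation above 250% relative to neutral control wells; inactive means the rest, any valid replicate at or below 250%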;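 further: OY570 slx delta 5 strain wells were the positive control but not used for scaling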
Efflux pump mplx = inhibitors of Candida efflux pumps in yeast, primary screen, S. cerevisiae, Nile Red, multiplex; S. cerevisiae Candida pump triplex; actives 0.44% (n = 330,000); inhibition, % at 10 µM; AID 485275, 2010;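 active means plate passing quality check with inhibition over a set limit, or well fluorescence over plate mean plus 4 SD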;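 further: Nile Red retained in pooled yeast measured as flow cytometry median fluorescence; 0% = buffer negative control and 100% = Enniatin B positive control; higher means more Nile Red kept so more efflux inhibition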
ALR H2O2 inh = inhibitors of human ALR sulfhydryl oxidase, primary screen, biochemical, H2O2 detection, HRP-luminol luminescence, single point. inhibition, % (no concentration beside the values). AID 485317, 2010. purified ALR, DTT oxidation. actives 3.8% (n = 290,000). FAD-linked sulfhydryl oxidase ALR (Homo sapiens), P55789;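 active means mean replicate inhibition above about 79%, with every replicate also reaching it, limit read from the data; inconclusive means only one of the two criteria met; inactive means mean below limit and not every replicate reaching it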
A1 inh = caspase 3/7 activation in MEF A1-2A-BIM cells, primary screen, A1 inhibitor project, cell-based, luminescence, HTS. Caspase-Glo 3/7 luminescence, 3 h; percent of clofoctol response, vehicle zero. caspase activation, % (test concentration not listed). actives 0.066% (n = 330,000). AID 2462, 2010;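 active means over half of replicate activation scores above 10%, or exactly half above 10 with the replicate mean above 10; inconclusive means replicate mean below 10 yet half the replicates above 10; inactive means over half of replicates below 10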
Numbers without * were called inactive; u = inconclusive; x = no result shown. Compounds with a hit are over-represented: about 7.2% of the library has one in this group of screens.

SMILES | AHR act | VLA-4 inh | SUMO Mot1 rescue | Efflux pump mplx | ALR H2O2 inh | A1 inh
CCOC(=O)C(C)Sc1nc(-c2ccccc2)nc2ccccc12 (stereo not drawn) | 3.9 | 4.0 | 1.3 | -0.1 | -3.1 | 0.0
CSc1nsc(SC)c1C(=O)Nc1ccc(Cl)cc1 | 58.0* | -7.3 | -19.1 | 0.0 | -1.0 | 1.2
O=C(CSC1=NCCS1)Nc1nc2c(s1)CCCC2 | 3.9 | 10.3 | -18.4 | 0.0 | 98.5* | -0.9
O=C(CSCCO)Nc1cccc([N+](=O)[O-])c1 | 0.5 | 10.4 | 8.4 | -7.1 | -3.7 | 1.3
COc1nccnc1NS(=O)(=O)c1ccc(NC(=S)NC(=O)c2ccccc2)cc1 | -2.8 | 8.6 | -14.1 | 0.0 | 87.2* | -10.1
CCCn1nc(C(=O)NNC(=O)C2CSC3(C)CCC(=O)N23)c2ccccc2c1=O (stereo not drawn) | -2.3 | 1.2 | -7.2 | 0.0 | 0.4 | 0.1
CCc1cccc(NC(=O)[C@@H]2CCCN2C2=NS(=O)(=O)c3ccccc32)c1 | 14.4 | 4.8 | -1.6 | 0.0 | -2.0 | 1.0
CNC(=O)c1csc(-c2ccc(Cl)cc2)n1 | -4.4 | 11.3 | 50.3 | 0.2 | -40.2 | -0.8
CC(C)CC1NC(=O)N(CC(=O)Nc2ccc3c(c2)OCCO3)C1=O (stereo not drawn) | 0.8 | 12.2 | -22.3 | -0.1 | 2.0 | 0.4
COc1ccc(-c2nc(C#N)c(NCCc3ccccc3)o2)cc1 | 17.9 | 13.8 | -14.2 | -0.1 | 1.3 | -0.4
CCC(C(=O)Nc1ccccc1Cl)n1nc(C)c2c(C)n(-c3ccccc3)nc2c1=O (stereo not drawn) | -1.7 | 1.9 | 23.9 | -0.3 | -4.9 | 0.9
COc1cccc(C=Nc2ccc3c(c2)CCC3)c1O | 0.9 | 24.3 | -10.1 | -0.1 | 15.9 | 0.6
CC(C)(C)C1=CC=C(C(C)(C)C)C(=O)C1=O | -0.4 | 9.2 | 62.3 | -0.1 | -0.1 | 6.4*
Clc1ccc(C2=CC(c3ccco3)n3ncnc3N2)cc1 (stereo not drawn) | 71.1* | 2.5 | 19.5 | 0.0 | 34.5 | 3.1
CCOC(=O)C1(CCCc2ccccc2)CCN(C(=O)CCOC)CC1 | 0.9 | -0.2 | 600.1* | -0.1 | -5.0 | -0.6
CCN(CC)S(=O)(=O)c1ccc(N2CCOCC2)c(NC(=O)c2[nH]c(C)c(C(C)=O)c2C)c1 | 9.8 | -15.8 | -7.6 | 0.1 | x | 1.0
CS(=O)(=O)c1ccc(Cl)c(NC(=O)C2CCCN(C(=O)c3ccc(Cl)cc3)C2)c1 (stereo not drawn) | 2.7 | -8.6 | 205.7 | 0.0 | -34.9 | -0.4
CC(Oc1ccc(C#N)cc1)C(=O)c1ccc(F)c(F)c1 (stereo not drawn) | -1.2 | 10.2 | -10.4 | 0.1 | -17.7 | 0.2
Cc1nc2ccccc2c(=O)n1NC(=O)COc1ccccc1 | 0.5 | 13.3 | -1.6 | 0.0 | -5.4 | 0.5
O=C(NNC(=S)NC(=O)c1ccccc1)c1ccc([N+](=O)[O-])cc1 | 3.0 | -5.9 | -27.5 | -0.1 | 99.0* | -1.8
CC(NC(=O)CN1C(=O)NC2(CCc3ccccc32)C1=O)c1ccccc1 (stereo not drawn) | -1.9 | -72.8 | x | -0.1 | x | x
COc1ccc(NC(=O)CC2Nc3cccc4cccc(c34)NC2=O)cc1 (stereo not drawn) | 56.6* | 24.7 | x | 0.1 | 99.7* | -0.7
O=C(Nc1scc(-c2ccc(F)cc2)c1C(=O)O)c1ccco1 | -3.1 | 5.0 | x | -0.1 | 87.7* | -11.1
Cc1nn(-c2ccccc2)c(Cl)c1/C=N/NC(=O)c1[nH]ncc1Br | -7.7 | 6.0 | -23.1 | 0.0 | -0.3 | -13.2
COc1ccc(C(=O)Nc2nc(C)c(C)s2)cc1OC | 32.5 | 15.6 | -3.5 | 0.0 | 99.2* | -3.7
SMILES | AHR act | VLA-4 inh | SUMO Mot1 rescue | Efflux pump mplx | ALR H2O2 inh | A1 inh
COC(=O)CC1=NN(c2nc3ccccc3s2)C(=O)/C1=C/N(C)C | 2.1 | -0.3 | -6.4 | 0.0 | 96.3* | -6.4
CN(C)c1cccc(C(=O)Nc2cccc(F)c2)c1 | 39.5 | 3.2 | -24.8 | 0.1 | 98.2* | -10.3
CCN1CCSc2ccc(C(=O)NCc3cccc(F)c3)cc21 | 38.2 | -1.5 | 25.3 | 0.3 | 98.6* | 0.4
O=[N+]([O-])c1ccc(Nc2ccccc2O)c2nonc12 | x | -12.8 | -3.3 | 0.3 | 99.0* | -0.7
CCOC(=O)C1CCCN(CC(=O)c2c[nH]c3ccc(C)cc23)C1 (stereo not drawn) | 6.8 | -3.2 | -8.3 | -0.2 | -0.2 | 2.0
COc1ccc(Cl)cc1NC(=O)CCn1c(=O)oc2ccccc21 | 15.4 | -3.8 | 5.3 | 0.0 | -6.1 | 0.0
O=C(Nc1ncc([N+](=O)[O-])s1)c1cccc([N+](=O)[O-])c1 | 4.1 | -21.3 | -29.5 | 1.1 | 97.9* | -8.5
COc1ccc([N+](=O)[O-])cc1Nc1c2ccccc2nc2ccccc12 | -0.6 | 0.0 | -20.0 | 0.2 | 66.2 | -0.1
COc1cccc(/C=N/N2CCN(C3c4ccccc4-c4ccccc43)CC2)c1O | 0.9 | -2.5 | 1.5 | -0.1 | -0.8 | 0.4
COc1ccc2sc(-c3ccc(N(C)C)cc3)c(C#CC(C)(C)O)c2c1 | 28.2 | 8.7 | -14.9 | 0.3 | -4.6 | -1.4
COC(=O)c1ccc(CSc2nccn2C)cc1 | 1.4 | 19.3 | 25.6 | 0.0 | x | -1.2
CC(NC(=O)C1CCN(S(=O)(=O)c2cnc[nH]2)CC1)c1ccccc1 (stereo not drawn) | 0.1 | 8.2 | x | 0.1 | x | -0.5
Cc1c(-n2c(SCC(N)=O)nc3ccccc3c2=O)c(=O)n(-c2ccccc2)n1C | -0.7 | 4.8 | -0.1 | -0.1 | -12.0 | 0.7
O=C(CCS(=O)(=O)c1ccccc1)Nc1cccc(-c2nc3ccccc3s2)c1 | 68.5* | 6.0 | 0.9 | 0.4 | -0.9 | -5.2
Cc1nc2ccc(NC(=S)NC3CCCCC3)cc2nc1C | -4.2 | 44.2 | x | 0.0 | x | 0.6
COc1ccc(Br)cc1C(=O)Nc1cccc(C)c1 | 50.0* | -8.4 | 1.0 | -0.1 | 0.0 | -1.2
COc1cc(C(=O)N/N=C/c2sc(=O)n(-c3ccccc3)c2Cl)cc(OC)c1OC | -1.1 | -1.9 | -4.6 | -0.1 | 2.1 | 0.0
Cc1ccccc1C(=O)NC1CCN(CC(=O)Nc2ccc3c(c2)OCO3)CC1 | 0.7 | -8.2 | 4.9 | -0.1 | -9.8 | 0.5
O=C(O)C1CSC(c2ccco2)N1 (stereo not drawn) | -1.3 | 1.7 | 141.7 | -0.1 | -6.4 | 0.4
Nc1ccc(Oc2cc(N)cc(Oc3ccccc3)c2)cc1 | 2.5 | 14.7 | 267.5 | 0.0 | 99.5* | 2.0
Cc1ccc(CNc2nc3ccccc3s2)s1 | 67.6* | 9.0 | 7.1 | 0.0 | -5.7 | -7.4
O=C(NCc1cccnc1)c1ccc2c(c1)N(Cc1ccccc1)CCS2 | 13.9 | -3.2 | -1.7 | 0.0 | 92.4* | 0.7
Cc1cccc(NC(=S)N2CCN(c3ccc(F)cc3)CC2)c1 | -7.3 | 9.8 | 35.5 | -0.1 | -0.2 | 0.8
COc1cc(N)c(Cc2nccc3cc(OC)c(OC)cc23)cc1OC | 6.4 | 5.0 | 4.3 | 0.0 | 88.4* | -0.3
